According to PubChem BioAssay (NCI):
This is part of a sample that, as a whole, favours compounds with a hit. Of some 79,000 tested, about 15% had one in any assay. Active and inactive are the calls of the source. Rule as the data show it: active = growth inhibition above about 70%; inactive = the rest.

Assay: NCI Yeast Anticancer Drug Screen. Data for the rad52 strain (AID 147);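 also: 0% = growth of vehicle-treated control cultures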
Settings: S. cerevisiae rad52 mutant growth inhibition, stronger effect = higher value
Procedure: Growth inhibition of yeast strains with defined genetic alterations is measured as a screen for potential anti-cancer activity. Selected strains with alterations in DNA damage repair or cell cycle control were exposed to compounds and growth inhibition was measured relative to vehicle treated controls. The strain used in this assay is rad52

Row | SMILES | growth inhibition (at 1.2 µM) | growth inhibition (at 3.7 µM) | growth inhibition (at 11.0 µM) | growth inhibition (at 33.0 µM) | growth inhibition (at 100.0 µM)
1 | CC[C@@]1(O)C(=O)OCc2c1cc1n(c2=O)Cc2cc3c(N)cccc3nc2-1 | 54% (inactive) | 79% (active) | 85% (active) | 82% (active) | 75% (active)
2 | COc1cc(C(=O)/C=C/c2ccccc2O)ccc1O | -11% (inactive) | 55% (inactive) | 98% (active) | 98% (active) | 98% (active)
3 | Cc1c(C(=O)C(=O)c2ccccc2)c(C)c(C(=O)C(=O)c2ccccc2)c(C)c1C(=O)C(=O)c1ccccc1 | -4% (inactive) | -5% (inactive) | -7% (inactive) | -17% (inactive) | -14% (inactive)
4 | c1ccc2c(c1)sc1cc3ccncc3cc12 | -2% (inactive) | 7% (inactive) | 17% (inactive) | 94% (active) | 98% (active)
5 | COC(=O)CCNc1c2ccccc2nc2cccc([N+](=O)[O-])c12 | 97% (active) | 97% (active) | 97% (active) | 98% (active) | 98% (active)
6 | c1ccc(-c2ccnc3c2ccc2c(-c4ccccc4)ccnc23)cc1 | 4% (inactive) | 21% (inactive) | 50% (inactive) | 99% (active) | 99% (active)
7 | CCCCCCCCNC(=O)C1=C(C)NC(C)=C(C(=O)NCCCCCCCC)C1 | 0% (inactive) | 1% (inactive) | 3% (inactive) | -4% (inactive) | 3% (inactive)
8 | CCCCCCc1cc(C(=O)OC/C(C)=N/NC(N)=O)c2ccccc2n1 | -1% (inactive) | -1% (inactive) | 1% (inactive) | -1% (inactive) | -3% (inactive)
